Laboratory results reported in PubChem BioAssay (NCATS).
Results filed as inconclusive are left out. The source made the active and inactive calls. Calls follow the shape of the full dose curve.

Key:
[1] = Primary qHTS for Huh7 cytotoxicity: counterscreen for inhibitors of MERS-S pseudotyped particle cell entry (AID 1479147); settings: outcome: dose series up to 57.1 µM unless noted
[2] = Primary qHTS for inhibitors of MERS-S pseudo-typed particle cell entry (AID 1479149); settings: outcome: dose series up to 57.1 µM unless noted; also: nearly all actives have a fitted effect of over 60% in size
[3] = Primary qHTS for Vero E6 cytotoxicity: counterscreen for inhibitors of SARS-S pseudo-typed particle cell entry (AID 1479150); settings: outcome: dose series up to 57.1 µM unless noted
[4] = Cytotoxicity counterscreen for inhibitors of SARS-CoV-2 cell entry (AID 1645845); settings: outcome: dose series up to 57.1 µM unless noted; also: nearly all actives have a fitted effect of over 50% in size
In short: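 ATP-content luminescence (ATPLite 1step, 15 min RT) read after 48 h compound exposure of Expi293F cells stably expressing human ACE2; normalized to cells-only wells and media-only wells.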

[5] = Confirmatory qHTS to identify inhibitors of SARS-CoV-2 cell entry (AID 1645844); also: nearly all actives have a fitted effect of over 45% in size; also: potency is read from the fitted curve at half-maximal effect
In short: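 Luminescence entry read-out after 48 h: spike-pseudotyped MLV particles (Wuhan-Hu-1, 19-aa C-terminal truncation) added to compound-pretreated (1 h) HEK293-ACE2 cells; Data were normalised to bald PP and spike PP wells.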

[6] = Primary qHTS to identify inhibitors of SARS-CoV-2 cell entry (AID 1645846); settings: SARS-CoV-2 pseudovirus cell entry assay, luminescence; also: nearly all actives have a fitted effect of over 45% in size
In short: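 HEK293-ACE2 (Expi293F, stable hACE2), 1500 cells/well, o/n 37C; cpd 23 nL pin, 1 h; MLV-PP w/ SARS-CoV-2-S (Wuhan-Hu-1, Δ19 C-term); 48 h 37C; Bright-Glo luminescence; normalized vs S-PP and bald PP.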

[7] = VSVG counterscreen qHTS to identify inhibitors of SARS-CoV-2 cell entry (AID 1645847); also: nearly all actives have a fitted effect of over 65% in size; also: potency is read from the fitted curve at half-maximal effect
In short: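 Expi293F/hACE2 cells, overnight plating; cpd 1 h, 37C/5% CO2; + VSV-G PP (MLV pseudotyping), 48 h; supernatant removed, Bright-Glo luciferase read. Norm: VSV-G PP and bald PP wells.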

CC(=O)Nc1c(I)c(C(=O)N[C@H]2C(O)O[C@H](CO)[C@@H](O)[C@@H]2O)c(I)c(N(C)C(C)=O)c1I (stereo partly drawn)
inactive: Potency [1] | Potency [2] | Potency [3] | Potency [4]

O=C(O)C(O)[C@H](O)[C@H](O)[C@H](O)[C@H](O)CO (stereo partly drawn)
inactive: Potency [1] | Potency [2] | Potency [3] | Potency [4]

CNc1ncc(-c2ccc3c(=O)c(C(=O)O)cn(C4CC4)c3c2C)cc1C
inactive: Potency [1] | Potency [2] | Potency [3] | Potency [4]

CN(C)C(=O)c1cc2cnc(Nc3ccc(N4CCNCC4)cn3)nc2n1C1CCCC1
-19.2%: activity change, negative = inhibition ([6]; at 27.1 µM (top of the series))
inactive: Potency [1] | Potency [2] | Potency [3] | Potency [5] | Potency [7]
-45.9%: activity change, negative = inhibition ([6]; at 57.1 µM (top of the series))

C=CCNc1c(O)cc2c(O)c1C[C@@H](C)C[C@H](OC)[C@H](O)[C@@H](C)/C=C(/C)[C@H](OC(N)=O)[C@@H](OC)/C=C\C=C(\C)C(=O)N2
inactive: Potency [1] | Potency [2] | Potency [3] | Potency [4]

N=C(N)c1ccc(/C=C/c2ccc(C(=N)N)cc2O)cc1
inactive: Potency [1] | Potency [2] | Potency [3] | Potency [4]

C[N+](C)(C)CC(O)CC(=O)O (stereo not drawn)
inactive: Potency [1] | Potency [2] | Potency [3] | Potency [4]

Cc1c(C)c2c(c(C)c1OC(=O)CCC(=O)O)CC[C@@](C)(CCC[C@H](C)CCC[C@H](C)CCCC(C)C)O2
inactive: Potency [1] | Potency [2] | Potency [3] | Potency [4]

CC(C)(C)C(=O)OCOC(=O)[C@@H]1N2C(=O)[C@@H](N=CN3CCCCCC3)[C@H]2SC1(C)C
inactive: Potency [1] | Potency [2] | Potency [3] | Potency [4]

COc1ccc2c(=O)c(C)c(-c3ccccc3)oc2c1CN(C)C
inactive: Potency [1] | Potency [2] | Potency [3] | Potency [4]

CC[N+](CC)(CC)CCC(O)(c1ccccc1)C1CCCCC1 (stereo not drawn)
inactive: Potency [1] | Potency [2] | Potency [3] | Potency [4]

Cc1ncc(COP(=O)(O)O)c(CN)c1O
inactive: Potency [1] | Potency [2] | Potency [3] | Potency [4]

O=C(Nc1ccc(O)cc1)c1ccccc1O
inactive: Potency [1] | Potency [2] | Potency [3] | Potency [4]

O=C(O)c1cc(O)c2c(c1)[C@H]([C@H]1c3cc(C(=O)O)cc(O)c3C(=O)c3c(O[C@@H]4O[C@H](CO)[C@@H](O)[C@H](O)[C@H]4O)cccc31)c1cccc(O[C@@H]3O[C@H](CO)[C@@H](O)[C@H](O)[C@H]3O)c1C2=O
inactive: Potency [1] | Potency [2] | Potency [3] | Potency [4]

CO[C@H]1C[C@H](O[C@@H]2[C@H](C)O[C@H](O[C@@H]3/C(C)=C/C[C@@H]4C[C@@H](C[C@]5(C=C[C@H](C)[C@@H](C6CCCCC6)O5)O4)OC(=O)[C@@H]4C=C(C)C(O)[C@H]5OC/C(=C\C=C\[C@@H]3C)[C@]54O)C[C@@H]2OC)O[C@@H](C)[C@@H]1O (stereo partly drawn)
active: Potency [5] 2710 nM | Potency [7] 1360 nM
inactive: Potency [1] | Potency [2] | Potency [3] | Potency [4]

CN[C@@H]1[C@@H](O)[C@@H](O[C@@H]2[C@@H](O)[C@H](OC3O[C@H](CN)[C@@H](O)[C@H](O)[C@H]3O)[C@@H](N)C[C@H]2NC(=O)[C@@H](O)CN)OC[C@]1(C)O (stereo partly drawn)
inactive: Potency [1] | Potency [2] | Potency [3] | Potency [4]

CO/N=C(\C(=O)N[C@@H]1C(=O)N2C(C(=O)OCOC(=O)C(C)(C)C)=C(/C=C\c3scnc3C)CS[C@H]12)c1csc(N)n1
inactive: Potency [1] | Potency [2] | Potency [3] | Potency [4]

CCOc1nc2cccc(C(=O)OC(C)OC(=O)OC3CCCCC3)c2n1Cc1ccc(-c2ccccc2-c2nn[nH]n2)cc1 (stereo not drawn)
inactive: Potency [1] | Potency [2] | Potency [3] | Potency [4]
active: Potency [5] 2410 nM | Potency [7] 429 nM

CCOc1ccc(N=C(C)Nc2ccc(OCC)cc2)cc1
inactive: Potency [1] | Potency [2] | Potency [3] | Potency [4]
